The list is not random: actives were taken first. Their share in the collection is about 7.3%.
Rab9 promoter act = qHTS Assay for Rab9 Promoter Activators | Huh7 Rab9 promoter-luciferase reporter, luminescence, 24 h | hit rate 2.8% among 320,000 | AID 485297, 2010 | Potency, µM (top dose mostly 9.22 µM), for the others: top-dose activation, negative = inhibition, most hits filed as activators; note: % of control where 0% means no effect; nearly all actives have a fitted effect of over 60% in size
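Luminescence read-out: Huh7 cells stably expressing Rab9-luciferase, treated 24 h with compound at 37 °C, then lysed with luciferase reagent for 10 min at ambient before reading.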
p53 reactivation = qHTS assay for re-activators of p53 using a Luc reporter | H1299 p53-A138V BP100-luciferase reporter, luminescence, 24 h | Potency, µM (highest dose often 92.2 µM), without a hit: at the highest dose activity change, positive = activation, actives largely listed as activators | hit rate 0.063% among 320,000 | AID 504706, 2011; note: % of control where 0% means no effect; nearly all actives have a fitted effect of over 45% in size
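p53-null H1299 cells stably carrying temperature-sensitive p53-A138V and a BP100-luciferase reporter were pinned with compounds (4-point, 1:5 series) and held 24 hrs at 37 deg C. Luminescence was read 10 min after detection reagent.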
ELG1 genotox = qHTS screen for small molecules that induce genotoxicity in human embryonic kidney (HEK293T) cells expressing luciferase-tagged ELG1; AID 504466, 2011; HEK293T ELG1-luciferase reporter, luminescence, 16 h; Potency, µM (titrated, usually from 46 µM), for inactives: at the top dose activity change, positive = activation, usual class: activators; hit rate 1.3% among 330,000; note: % of control where 0% means no effect; nearly all actives have a fitted effect of over 60% in size
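HEK293T cells expressing luciferase-tagged ELG1 were exposed to compound or DMSO vehicle for 16 hr at 37 °C and 5% CO2. Luciferase activity was then measured with ONE-Glo after 30 min at room temperature.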
NPC1 prom act = qHTS Assay for NPC1 Promoter Activators; AID 485313, 2010; Potency, µM (titrated, usually from 9.22 µM), for inactives: at the top dose activation, hits mostly activators; hit rate 2.4% among 320,000; Huh7 NPC1 promoter luciferase reporter, 24 h; note: % of control where 0% means no effect; nearly all actives have a fitted effect of over 60% in size
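Cells: Huh7 expressing luciferase under the NPC1 promoter, 1500/well. Seeded 2 h, compound added, incubated 24 h at 37 °C. Luciferase reagent, 10 min ambient, then luminescence.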
FLuc counter = qHTS profiling assay for firefly luciferase inhibitor/activator using purifed enzyme and Km concentrations of substrates (counterscreen for miR-21 project) | Luciferin 4-monooxygenase (Photinus pyralis), P08659 | purified FLuc, Km substrates, luminescence inhibition | Potency, µM (doses to about 57.5 µM), for the others: top-dose activity change, negative = inhibition, actives largely listed as inhibitors | hit rate 6.9% among 360,000;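 note: plate controls were vehicle for no effect and reference inhibitor for full effect; nearly all actives have a fitted effect of over 55% in size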
Target sequence (P08659 whole entry, looked up): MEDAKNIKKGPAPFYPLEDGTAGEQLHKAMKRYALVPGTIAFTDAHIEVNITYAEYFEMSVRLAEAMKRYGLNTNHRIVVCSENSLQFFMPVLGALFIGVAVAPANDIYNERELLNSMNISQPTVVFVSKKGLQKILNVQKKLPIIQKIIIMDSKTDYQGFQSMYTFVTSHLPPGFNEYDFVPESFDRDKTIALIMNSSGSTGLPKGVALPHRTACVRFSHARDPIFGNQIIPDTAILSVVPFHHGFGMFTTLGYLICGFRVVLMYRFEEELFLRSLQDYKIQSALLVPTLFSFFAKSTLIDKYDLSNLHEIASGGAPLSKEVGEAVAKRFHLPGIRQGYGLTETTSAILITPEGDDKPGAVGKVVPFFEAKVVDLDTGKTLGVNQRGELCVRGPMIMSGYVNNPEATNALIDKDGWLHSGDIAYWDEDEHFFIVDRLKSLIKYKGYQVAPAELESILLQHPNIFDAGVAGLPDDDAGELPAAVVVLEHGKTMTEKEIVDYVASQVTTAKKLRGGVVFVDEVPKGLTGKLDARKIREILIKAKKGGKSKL
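Biochemical qHTS of compounds, final roughly 60 µM downward over six points, against 10 nM purified firefly luciferase using Km concentrations of substrates (10 uM D-luciferin, 10 uM ATP) in Tris acetate pH 7.5 buffer; luminescence output.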
SMN2 splice enh = qHTS Assay for Enhancers of SMN2 Splice Variant Expression; Potency, µM (highest dose often 46.1 µM), for inactives: at the highest dose activity change, positive = activation, hits mostly activators; hit rate 2.8% among 210,000; HEK293 SMN2-luciferase splicing reporter, luminescence, 30-36 h; note: % of control where 0% means no effect; nearly all actives have a fitted effect of over 55% in size
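qHTS luciferase splicing reporter: luminescence rises when SMN2 exon 7 is included in transfected HEK293 cells. Compound exposure lasted 30-36 h at 37C, with 4.5 mM final sodium butyrate as control, followed by a ONE-Glo read.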
Starred values were filed as active, the others as inactive; ? = inconclusive; nt = not tested or not shown; [ ] = remark or other dose. Calls come from the whole dose curve; as a rule, active = well fitted curve in the direction sought with a large enough effect; inconclusive = small, poorly fitted or top-dose-only effect, or another doubt; inactive = no such curve, though single readings can be large; an effect the other way counts as inactive or inconclusive. Potency is the fitted concentration of half-maximal effect.

SMILES	Rab9 promoter act	p53 reactivation	ELG1 genotox	NPC1 prom act	FLuc counter	SMN2 splice enh
Cc1cc2nc(-c3cccc(NC(=O)COc4ccc(Cl)c(C)c4)c3)oc2cc1C	nt	nt	nt	nt	1.9µM*	nt
O=C(NNC(=O)c1cc(-c2ccc(Cl)c(Cl)c2)nc2ccccc12)Nc1ccccc1	2%	0%	-12%	-1%	6.7µM*	-8%
Cc1ccc(C(=O)COC(=O)CCC(=O)Nc2ccc(Oc3cc(C)ccc3C(C)C)cc2)cc1	nt	nt	nt	nt	-14%	-2%
COc1ccccc1/C=N/NC(=O)c1cccc(OC(F)(F)C(F)F)c1	-2%	10%	1%	-1%	12µM*	19%
COc1ccc(C)cc1NC(=O)c1cc2ccccn2n1	nt	nt	nt	nt	21µM*	nt
CCC(C)(C)NC(=O)C1CCCN(S(=O)(=O)c2ccc3c(c2)CC(C)N3C(=O)C2CC2)C1 (centres undefined)	-7%	-3%	-2%[9.26 µM]	5%	0%	nt
CCOC(=O)c1ccc(-c2ccc(/C=N/NC(=O)CN(c3ccccc3Cl)S(C)(=O)=O)o2)cc1	?	5%	-6%	?	?	11µM*
CN=C1NN=C(c2cc(C)n(-c3c(C)n(C)n(-c4ccccc4)c3=O)c2C)CS1	-3%	0%	1%	0%	-1%	-2%
CCN(CC)S(=O)(=O)c1ccc2c(c1)N(CC(=O)N1CCN(c3cccc(C)c3C)CC1)C(=O)CO2	nt	nt	nt	nt	2%	nt
N/C(=N\OC(=O)c1ccc(Br)o1)c1cccnc1	?	?	22%	27%	?	nt
C/C(=N\NC(=O)CSCc1ccccc1Cl)c1cc(O)ccc1O	-22%	3%	?	-23%	19µM*	nt
C/C(=N\NC(=O)c1ccccc1)c1ccccc1F	0.56µM*	-5%	5.8µM*	1.4µM*	12µM*	5.6µM*
C/C(=N\Nc1ccc(C(=O)O)cc1)c1nc2ccccc2n1C	1.1µM*	?	?	0.56µM*	11µM*	10µM*
COc1ncccc1-c1nnn(-c2ccccc2)n1	0.71µM*	16%	8.2µM*	1.8µM*	3.4µM*	nt
Cc1[nH]c2ccccc2c1/C=N/Nc1ccccn1	14%	-3%	0%	-7%	24µM*	2%
Cn1c2ccccc2c2ncn(CCC3=CCCCC3)c(=O)c21	4.5µM*	?	?	28%	17µM*	nt
Cc1ccc(S(=O)(=O)CCC(=O)Nc2ccc3nc(C)sc3c2)cc1	-4%	-3%	-1%	-4%	5%	-23%
COc1ccc(-c2ccc(SCC(=O)NC3CCCC3)nn2)cc1OC	3%	6%	18%	11%	15µM*	nt
C=C(C)Cn1c(=O)c2c(nc3n2CCN3c2ccc(CC)cc2)n(C)c1=O	nt	nt	nt	nt	-4%	nt
COc1cccc(NC(=O)Nc2cc(-c3cn4cccnc4n3)ccc2C)c1	nt	nt	nt	nt	-15%	12%
O=S(=O)(N/N=C/c1ccc2c(c1)OCO2)c1ccc(Br)cc1	-5%	9%	-4%	-1%	2%	nt
CCCCc1nc2c(c3c1C[C@H](C)OC3)CN(C(=O)Cc1cccs1)CC2	nt	nt	nt	nt	nt	-5%[9.22 µM]
Cc1nn(CCC(=O)NCc2cccc(Br)c2)c(=O)c2nn(-c3ccccc3)c(C)c12	nt	nt	nt	nt	-8%	nt
CC(=O)NCCCNc1ccc([N+](=O)[O-])cc1	16%	?	2%	15%	19µM*	?
Cc1cccc(NC(=O)CSc2ccc(-c3ccc4c(c3)OCO4)nn2)c1C	-1%	-10%	10%	0%	2%	25%
SMILES	Rab9 promoter act	p53 reactivation	ELG1 genotox	NPC1 prom act	FLuc counter	SMN2 splice enh
CCN1C(=O)[C@H]2[C@H]3CN=C(SCC4CC4)N3[C@@](CC)(C(=O)OC)[C@H]2C1=O	nt	-11%	-3%	nt	nt	nt
CCC(=O)N1CCc2cc(S(=O)(=O)NC(C(=O)NCCc3ccc(Cl)cc3)C(C)C)ccc21 (centres undefined)	nt	nt	nt	nt	0%	-18%
O=C(c1cccc(Br)c1)N1CCCC1	4%	-4%	2%	0%	2%	4%
CC(C)c1nc2ccc(C(=O)NCCCN3CCN(c4ccccc4F)CC3)cc2o1	nt	nt	nt	nt	5%	nt
COc1ccc(-c2cc(C(F)F)n3ncc(C(=O)Nc4cc(C)on4)c3n2)cc1	-11%	7%	-3%	-3%	-11%	nt
CCOC(=O)CN1C(=O)S/C(=C\c2ccc3c(c2)OCO3)C1=O	-4%	17%	11%	5%	21µM*	nt
COc1ccc(-c2cc(C(=O)Nc3ccccc3N3CCOCC3)c3ccccc3n2)cc1OC	2%	-4%	-18%	-7%	?	-58%
CCc1nnc(NS(=O)(=O)c2ccc(NC(=S)NC(=O)/C=C/c3ccc(F)cc3)cc2)s1	1%	4%	0%	-3%	-1%	-10%
CCCC(=O)Nc1cccc(-c2nc3ncccc3o2)c1	nt	nt	nt	nt	6%	3.5µM*
COC(=O)c1ccc2c(=O)n(CC3CCCO3)c(SCC(=O)Nc3ccccc3OC)nc2c1 (centres undefined)	-4%	7%	0%	4%	6.7µM*	6%
COc1ccc(CN2C(=O)C(NC(=O)c3ccccc3C)(C(F)(F)F)N=C2c2ccccc2)cc1 (centres undefined)	nt	nt	nt	nt	-1%	?
O=C(Cc1cccs1)NCc1cccc(CNC(=O)Cc2cccs2)c1	0%	0%	0%	-2%	-3%	12%
O=C(O)c1cccc(-c2nnn(Cc3ccccc3)n2)c1	0.71µM*	?	13%	1.4µM*	11µM*	2.5µM*
Cc1cc(C)c2c(N)c(-c3nc4ccccc4[nH]3)sc2n1	2.8µM*	?	?	?	?	13µM*
O=C(OCC(=O)N1CCc2ccccc21)c1c2c(nc3ccccc13)CCCCC2	2%	10%	-11%	3%	4.3µM*	3%
CC(C)(C)c1cc(NCCCn2ccnc2)n2ncc(-c3ccc(Cl)cc3)c2n1	29%	-1%	-4%	22%	27µM*	6%
O=C(COc1ccccc1)Nc1nc2c(s1)CCCC2	?	19%	?	?	13µM*	nt
COc1ccccc1C(=O)/C=C/c1ccc(N2CCCCC2)c([N+](=O)[O-])c1	?	?	?	?	6µM*	-84%
O=C(CSc1cccs1)Nc1cccc2ccccc12	?	?	?	?	13µM*	13µM*
Nc1c(C(=O)O)sc2nc3c(cc12)CCCC3	11%	4%	2%	11%	?	nt
NC(C(=O)O)[C@H](O)C(=O)O (some centres undefined)	nt	nt	nt	nt	nt	3%
CCc1cc(C(=O)NC(C)c2ccccc2)no1 (centres undefined)	nt	nt	nt	nt	2%	-2%

High-throughput results from PubChem.
